Test results published in PubChem BioAssay AID2315 (National Center for Advancing Translational Sciences (NCATS), 2010).
The whole screen tested about 290,000 compounds, of which about 27,000 (9.3%) were called active. What follows is part of a selection rich in actives, with near analogues and random picks from the rest. A number with no mark means an inactive call. Cut-off read from the data, not from the text of the source: active = inhibition mostly above about 28% (no sharp cut-off); inactive = mostly below about 43%.

test: A qHTS for Small Molecule Inhibitors of Shiga Toxin; details: Vero cells, Shiga toxin protein synthesis inhibition reporter; at 38.7 µM, stronger effect = higher value; note: 0% is about no effect

Row | SMILES | inhibition
1 | COc1cccc(CNC(=O)CCC2CCCN(C(=O)c3ccc(F)c(Cl)c3)C2)c1 (stereo not drawn) | 0.606%
2 | CCn1nccc1C(=O)Nc1ccc(S(=O)(=O)NC23CC4CC(CC(C4)C2)C3)cc1 | -9.86%
3 | Cc1ccccc1N(C(=O)CNC(=O)c1cccs1)C(C(=O)NC1CCCC1)c1ccncc1 (stereo not drawn) | 10.5%
4 | CCC(Cc1ccccc1)NS(=O)(=O)c1ccc2c(c1)NC(=O)CS2 (stereo not drawn) | 1.38%
5 | C=CCn1c(CCNC(=O)c2cccs2)n[nH]c1=S | 2.22%
6 | COc1ccc(/C=C2\N=C3CCCN3C2=O)cc1 | 84.4% (active)
7 | N/C(=N\OC(=O)c1ccc([N+](=O)[O-])cc1)c1ccccn1 | 71% (active)
8 | CCOC(=O)c1cc2ccccc2n1CC(=O)c1ccccc1 | 3.23%
9 | COc1ccc(C(=O)Nc2c(N)nc(SCC(=O)Nc3ccc(C(C)=O)cc3)[nH]c2=O)cc1 | -1.66%
10 | COc1ccc(C)cc1Nc1nc(C)nc2c1oc1ccccc12 | 2.95%
11 | Cc1cc(O)c(C2(O)C(=O)Nc3ccccc32)cc1C (stereo not drawn) | -0.279%
12 | Cc1cc2oc(=O)cc(CN(C)Cc3ccc(OC(F)F)cc3)c2cc1Cl | 17.5%
13 | Cc1ccc(NC2CCCN(C(=O)CCc3cn[nH]c3)C2)cc1C (stereo not drawn) | 9.62%
14 | Cc1cc(N=Nc2ccc3ccccc3c2)ccc1O | 107% (active)
15 | COc1ccc(N(CC(=O)N2CCCCCC2)S(=O)(=O)c2ccccc2)cc1 | 32.1%
16 | Nc1nonc1-c1noc(-c2ccc(Br)o2)n1 | 24.2%
17 | Cc1ccccc1CN1CCC(C(=O)Nc2ccc(Oc3cccnc3)cc2)CC1 | -3.91%
18 | CCNC(=S)NNC(=O)c1ccc2ncccc2c1 | 38%
19 | COc1cccc(-c2coc3cc4oc(=O)c(CC(=O)O)c(C)c4cc23)c1 | 5.32%
20 | CCN(CC(=O)NCc1cccs1)C(=O)c1cccc(S(=O)(=O)Nc2ccccc2OC)c1 | 25.8%
21 | COc1ccc(-n2ncc3c2CC(C)(C)CC3NC(=O)CCc2c(C)nn(C)c2C)cc1 (stereo not drawn) | -7.46%
22 | COc1ccc(NC(=O)C2=CC(c3ccc(OC)c(OC)c3)=NS(=O)(=O)N2C)cc1 | 7.8%
23 | COc1ccc(C(=O)CCC(=O)Nc2ccc(Cl)cc2)cc1 | -6.22%
24 | Cc1ccc(Nc2nnc(SCc3ccccc3)s2)cc1 | 78.2% (active)
25 | Cc1nc(COc2cc3oc(=O)cc(C)c3cc2Cl)cs1 | 2.94%
26 | CCCc1c(C(=O)O)cnn1-c1ccc(Cl)cc1 | 9.39%
27 | Cc1cccc(NC(=O)c2ccc3ccccc3n2)n1 | 80.6% (active)
28 | CN(CC1CCCO1)S(=O)(=O)c1ccc(C(=O)Nc2ccc([N+](=O)[O-])cc2)cc1 (stereo not drawn) | 14%
